Screens from PubChem BioAssay.
Pf growth 48h – P. falciparum growth inhibition at 48 hours (one generation). P. falciparum luciferase growth in erythrocytes, 48 h. Potency, µM (top dose mostly 28.7 µM), for the others: top-dose activity change, negative = inhibition, actives largely listed as inhibitors. 5.9% of 310,000 active; also: % is scaled to controls: 0 for no effect and ±100 for the full control effect
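Erythrocytes infected with P. falciparum carrying an integrated firefly luciferase reporter (2% hematocrit, 0.1% parasitemia final) were exposed to compounds in RPMI 1640 with 0.5% Albumax at 37 C, 5% CO2. Growth inhibition was scored as reduced luminescence.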
AmpC inh no detg – inhibitors of E. coli AmpC beta-lactamase without detergent | P00811 | AmpC nitrocefin hydrolysis, absorbance 480 nm, 0.0001% Triton | Potency, µM (doses to about 57.1 µM), inactives show top-dose activity change, negative = inhibition, hits mostly inhibitors | 0.52% of 330,000 active;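 also: plate controls were no compound for no effect and no enzyme for full effect; nearly all actives have a fitted effect of over 20% in size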
Target sequence (P00811 whole entry, looked up): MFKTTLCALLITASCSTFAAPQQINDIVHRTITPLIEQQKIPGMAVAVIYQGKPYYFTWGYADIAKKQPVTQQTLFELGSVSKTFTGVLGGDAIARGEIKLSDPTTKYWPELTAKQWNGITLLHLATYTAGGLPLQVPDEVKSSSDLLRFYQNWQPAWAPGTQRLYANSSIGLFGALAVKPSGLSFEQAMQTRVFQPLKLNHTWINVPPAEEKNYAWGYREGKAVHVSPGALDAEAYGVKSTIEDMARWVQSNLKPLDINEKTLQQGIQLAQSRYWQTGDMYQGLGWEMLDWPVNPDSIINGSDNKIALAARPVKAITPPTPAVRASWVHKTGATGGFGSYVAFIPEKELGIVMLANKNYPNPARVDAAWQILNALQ
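AmpC (5.3 nM in the dispensed reagent) in 20 mM phosphate pH 7.0 with 0.01% (detergent screen) or 0.0001% Triton X-100 was preincubated with compounds for 15 min at room temperature. Nitrocefin was then added from an 800 uM solution, and hydrolysis was followed at 480 nm.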
Sm TGR block – blocks Schistosoma mansoni thioredoxin glutathione reductase | Q962Y6 | purified TGR, DTNB reduction, TNB absorbance 405 nm | Potency, µM (highest dose often 114 µM), inactives show at the highest dose activity change, negative = inhibition, actives largely listed as inhibitors | 3% of 360,000 active | AID 485364; also: % is scaled to controls: 0 for no effect and ±100 for the full control effect; nearly all actives have a fitted effect of over 60% in size
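Kinetic colorimetric format: TGR-catalysed, NADPH-driven DTNB reduction monitored via TNB absorbance. Enzyme dispensed at 20 nM; compound exposure 15 min at room temperature before reaction start.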
Pf growth 96h – inhibits malaria parasite growth, 96 h; P. falciparum luciferase reporter growth, 96 h; Potency, µM (highest dose often 28.7 µM), without a hit: top-dose activity change, negative = inhibition, actives largely listed as inhibitors; 6.9% of 320,000 active; AID 504834; also: % is scaled to controls: 0 for no effect and ±100 for the full control effect
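Parasite growth measured via integrated firefly luciferase reporter in P. falciparum. Infected erythrocytes at 2% hematocrit, 0.05% parasitemia final were treated 96 hours at 37 C under 5% CO2, and luminescence was read.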
SARS PLpro yeast – blocks SARS-CoV papain-like protease in a yeast assay. 0.19% of 330,000 active. Potency, µM (series often up to 32.9 µM), for inactives: top-dose activity, positive = growth rescue, actives largely listed as activators. S. cerevisiae expressing SARS-CoV PLpro, growth rescue; calls by dose curve; also: 0% is about no effect; nearly all actives have a fitted effect of over 55% in size
AmpC detergent – inhibitors of E. coli AmpC beta-lactamase with detergent | AmpC hydrolysis of nitrocefin, absorbance 480 nm, 0.01% Triton | 0.041% of 370,000 active | AID 485294 | Potency, µM (doses to about 114 µM), inactives show top-dose activity change, negative = inhibition, actives largely listed as inhibitors;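 also: 0% = no-compound wells and -100% = no-enzyme wells; nearly all actives have a fitted effect of over 25% in size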
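AmpC (5.3 nM in the dispensed reagent) in 20 mM phosphate pH 7.0 with 0.01% (detergent screen) or 0.0001% Triton X-100 was preincubated with compounds for 15 min at room temperature. Nitrocefin was then added from an 800 uM solution, and hydrolysis was followed at 480 nm.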
Numbers without * were called inactive. In the library only some 12% were active in any assay of this set; here they are far more common. Unless noted, calls follow the shape of the dose curve; as a rule, active = well fitted curve in the direction sought with a large enough effect; inconclusive = small, poorly fitted or top-dose-only effect, or another doubt; inactive = no such curve, though single readings can be large; an effect the other way counts as inactive or inconclusive. Potency is read from the fitted curve at half-maximal effect.

How did CC(C)(C)c1nn(-c2ccccc2)c2[nH]c(=O)c(CNCc3ccc4c(c3)OCO4)cc12 do in these assays?
AmpC inh no detg: 25%; Sm TGR block: 0%; Pf growth 96h: 0.33µM*; SARS PLpro yeast: -8%; AmpC detergent: -4%

What do the screens show for `O=C(COC(=O)c1ccc(NS(=O)(=O)c2cccs2)cc1)Nc1nc2c(F)c(F)c(F)cc2s1`?
Pf growth 48h: -2%; AmpC inh no detg: 20µM*; Sm TGR block: -6%; Pf growth 96h: 18%; SARS PLpro yeast: 0%; AmpC detergent: -4%

What do the screens show for `O=C(/C=C/c1ccc(S(=O)(=O)N2CCOCC2)cc1)NC(=S)Nc1ccc(N2CCOCC2)cc1`?
Pf growth 48h: -13%; AmpC inh no detg: 53%; Sm TGR block: -15%; Pf growth 96h: inconclusive; SARS PLpro yeast: -7%; AmpC detergent: inconclusive

How did COc1ccc(CCNC(=O)CSc2cc(=O)n(C)c3ccccc23)cc1OC do in these assays?
Sm TGR block: -4%; AmpC detergent: 2%

Results for CC(C)(C)OC(=O)NCc1ccc(CNC(=O)c2[nH]cnc2C(=O)NC2CCN(C(=O)OC(C)(C)C)CC2)cc1 ?
Pf growth 48h: 5.9µM*; AmpC inh no detg: 185%; Sm TGR block: 0%; Pf growth 96h: inconclusive; SARS PLpro yeast: 3%; AmpC detergent: 10%

How did COc1cc(C2CC(=O)Oc3c2c(=O)n(C)c2ccccc32)cc(OC)c1OC (centres undefined) do in these assays?
Pf growth 48h: 4%; AmpC inh no detg: -25%; Sm TGR block: 9%; Pf growth 96h: inconclusive; SARS PLpro yeast: 0%; AmpC detergent: -2%

How did O=C(NCc1ccc(F)cc1)C1CCN(c2ncnc3c2nc2n3CCCCC2)CC1 do in these assays?
Sm TGR block: 0%; AmpC detergent: 24%

How did COc1ccc(NC(=O)Cn2ccn(-c3ccc(C)c(C)c3)c(=O)c2=O)cc1Cl do in these assays?
Sm TGR block: 1%; AmpC detergent: 21%

Results for Cc1ccc2oc(C(=O)NCC(c3ccco3)N3CCCC3)c(C)c2c1 (centres undefined) ?
Pf growth 48h: -14%; AmpC inh no detg: 71%; Sm TGR block: -6%; Pf growth 96h: inconclusive; SARS PLpro yeast: 14%; AmpC detergent: 3%

What do the screens show for `Cc1ccc(NC(=O)c2nc(S(C)(=O)=O)ncc2N(Cc2ccccc2)Cc2ccco2)c(C)c1`?
Sm TGR block: -1%; AmpC detergent: 3%

What do the screens show for `CC(=O)C1=C(C)NC(SCC(=O)c2cc(Cl)ccc2Cl)=C(C#N)C1c1ccco1` (centres undefined)?
Pf growth 48h: 9.3µM*; AmpC inh no detg: 8%; Sm TGR block: inconclusive; Pf growth 96h: 9.3µM*; SARS PLpro yeast: -1%; AmpC detergent: inconclusive

What do the screens show for `COc1ccc(C(=O)Nc2cccc(S(=O)(=O)N3CCCC3)c2)cc1S(=O)(=O)N1CCOCC1`?
AmpC inh no detg: 115%; SARS PLpro yeast: -3%

How did Cc1onc(-c2ccccc2)c1C(=O)Nc1cccc(OC(C)C)c1 do in these assays?
Pf growth 48h: -6%; AmpC inh no detg: -17%; Sm TGR block: -1%; Pf growth 96h: 13µM*; SARS PLpro yeast: -2%; AmpC detergent: -3%

How did COc1ccc(-c2cc(C(=O)N3CCOCC3)no2)cc1OC do in these assays?
Pf growth 48h: 88%; AmpC inh no detg: -6%; Sm TGR block: -32%; Pf growth 96h: 1.3µM*; SARS PLpro yeast: 1%; AmpC detergent: -7%

Results for Cc1ccc(-c2nc3c(C)cccn3c2Nc2ccccc2C)s1 ?
Sm TGR block: 8.9µM*; AmpC detergent: 12%

Results for CCNC(=O)COc1cccc(C(=O)NCc2ccccc2)c1 ?
Pf growth 48h: -15%; AmpC inh no detg: -4%; Sm TGR block: 1%; Pf growth 96h: 16%; SARS PLpro yeast: 14%; AmpC detergent: inconclusive

What do the screens show for `Cc1ccc2cccc(Oc3ncnc4scc(-c5ccc(Cl)cc5)c34)c2n1`?
Pf growth 48h: inconclusive; AmpC inh no detg: 3%; Sm TGR block: 1%; Pf growth 96h: 10µM*; SARS PLpro yeast: -24%; AmpC detergent: inconclusive

How did CCC[C@@H]1C[C@@H](C(=O)N[C@H]([C@@H](C)O)[C@H]2O[C@H](SC)[C@H](O)[C@@H](O)C2O)N(C)C1 (some centres undefined) do in these assays?
Pf growth 48h: 0.042µM*; AmpC inh no detg: -55%; Sm TGR block: 7%; Pf growth 96h: 0.13µM*; SARS PLpro yeast: 0%; AmpC detergent: inconclusive

What do the screens show for `Cc1ccc(CNC(=O)CC2Oc3ccccc3NC2=O)cc1` (centres undefined)?
Sm TGR block: 10%; AmpC detergent: 21%

Results for COC1=C/C(=C/c2c(N)n3c(nc2=O)sc2cc(S(C)(=O)=O)ccc23)C=CC1=O ?
Pf growth 48h: inconclusive; AmpC inh no detg: -42%; Sm TGR block: -5%; Pf growth 96h: inconclusive; SARS PLpro yeast: 2%; AmpC detergent: 4%

What do the screens show for `CCSc1ncc(Cl)c(C(=O)Nc2ccc(S(=O)(=O)Nc3ncccn3)cc2)n1`?
Pf growth 48h: -15%; AmpC inh no detg: -11%; Sm TGR block: -10%; Pf growth 96h: inconclusive; SARS PLpro yeast: 4%; AmpC detergent: 1%

How did Cc1ccccc1/C=N/Nc1ccnc2cc(Cl)ccc12 do in these assays?
Pf growth 48h: 0.83µM*; AmpC inh no detg: -17%; Sm TGR block: -1%; Pf growth 96h: 0.83µM*; SARS PLpro yeast: -62%; AmpC detergent: -10%

What do the screens show for `Cc1ccc(-c2nc(CSCC(=O)N3CCN(C(=O)c4ccco4)CC3)c(C)o2)cc1`?
AmpC inh no detg: 81%; Sm TGR block: 40µM*; Pf growth 96h: 2%; SARS PLpro yeast: 6%; AmpC detergent: -6%

What do the screens show for `Nc1c2c(nc3ccccc13)N(C1CCCCC1)CC2`?
Pf growth 48h: 13µM*; AmpC inh no detg: -31%; Sm TGR block: -5%; Pf growth 96h: 2%; SARS PLpro yeast: 2%; AmpC detergent: -8%

Results for COc1ccc(CCNC(=O)C(=O)NCC2OCCN2S(=O)(=O)c2ccc3c(c2)OCCO3)cc1OC (centres undefined) ?
Pf growth 48h: inconclusive; AmpC inh no detg: 149%; Sm TGR block: -17%; Pf growth 96h: 12µM*; SARS PLpro yeast: 1%; AmpC detergent: -4%

What do the screens show for `CCOc1ccc(NC(=O)c2cc(=O)c3cc(CC)ccc3o2)cc1`?
Sm TGR block: 7%; AmpC detergent: -3%
